# VACV Venus inh – qHTS for Stage-Specific Inhibitors of Vaccinia Orthopoxvirus: Venus Reporter Primary qHTS. Potency, µM (top dose mostly 36.5 µM), without a hit: at the highest dose activity change, negative = inhibition, usual class: inhibitors. AID 720580, 2013. Vaccinia virus Venus reporter expression, fluorescence. actives 0.46% (n = 330,000); calls by dose curve; tested in A549 cells; also: nearly all actives have a fitted effect of over 30% in size
# LASV entry inh – qHTS for Inhibitors of binding or entry into cells for Lassa Virus | Lassa virus pseudotype entry inhibition, cell reporter | Potency, µM (series often up to 37.9 µM), for inactives: top-dose activity change, negative = inhibition, actives largely listed as inhibitors | actives 1.2% (n = 300,000) | AID 540256, 2011; calls by dose curve; tested in HEK293 cells; also: nearly all actives have a fitted effect of over 50% in size
# VACV mCherry inh – qHTS for Stage-Specific Inhibitors of Vaccinia Orthopoxvirus: mCherry Reporter Primary qHTS; Vaccinia virus mCherry reporter infection, fluorescence; Potency, µM (top dose mostly 36.5 µM), without a hit: at the highest dose activity change, negative = inhibition, usual class: inhibitors; actives 0.63% (n = 310,000); AID 720579, 2013; calls by dose curve; tested in A549 cells; also: nearly all actives have a fitted effect of over 35% in size
# Marburg entry inh – qHTS for inhibitors of binding or entry into cells for Marburg Virus | Marburg virus pseudotyped entry inhibition, cell reporter | Potency, µM (top dose mostly 37.8 µM), for inactives: at the top dose activity change, negative = inhibition, most hits filed as inhibitors | actives 1.8% (n = 300,000); calls by dose curve; tested in HEK293 cells
# * = called active by the depositor; i = inactive; ? = inconclusive; . = no result given; + = active, no number; ! = not active in a repeat; [ ] = another dose, or the depositor's remark. In the library only some 2.5% were active in any assay of this set; here they are far more common. % is scaled to controls: 0 for no effect and ±100 for the full control effect; potency is read from the fitted curve at half-maximal effect.
SMILES,VACV Venus inh,LASV entry inh,VACV mCherry inh,Marburg entry inh
COC1=C[C@H](C(=O)N[C@H]2CCCC[C@H]2NC(C)=O)[C@@]2(C)Cc3ccccc3[C@@H]2CC1=O,.,.,.,-12%[14.2 µM]
CCCCc1nc(NC[C@H]2CCCO2)c(C#N)c2c1COC(C)(C)C2,.,.,.,-13%
O=C(CN(Cc1ccc(Cl)c(Cl)c1)S(=O)(=O)c1ccccc1)N/N=C\c1ccc2c(c1)OCO2,-5%,?,.,?
CC1(C)N=C(N)N=C(N)N1c1cccc(CN)c1,-18%,14%[46.1 µM],-2%,6%[46.1 µM]
COc1cc(-c2nc(C)cnc2C)cc2c1OCCN(C(=O)Cc1cc(OC)c(OC)c(OC)c1)C2,10%,.,-9%,.
C=CCc1ccc(OCC(O)CN2CCN(Cc3ccc(Cl)cc3)CC2)c(OC)c1 (stereo not given),?,?,?,8.2µM*
O=C1CC(c2ccc(F)cc2)CC2=C1C(c1ccc([N+](=O)[O-])o1)Nc1ccccc1N2 (stereo not given),-8%,?,?,10µM*
O=C1c2cccc(O)c2C(=O)c2c(O)cccc21,0%,5%,i,38%
COC(COC(N)=O)C1=C(N2CC2)C(=O)C(C)=C(N2CC2)C1=O (stereo not given),2.8µM*,1.3µM*,?,?
Cc1cc(NC(=O)CCC(=O)N(Cc2cccs2)C(C(=O)NC2CCCC2)c2ccccc2)no1 (stereo not given),-18%,-18%,.,11µM*
CCOC(=O)c1c(C)[nH]c(C(=O)OC(C(=O)N(C)C)c2ccccc2)c1C (stereo not given),-17%,.,-20%,.
CCC(=O)Nc1ccc(NCc2ccc(-c3ccccc3)cc2)cc1,-6%,-30%,-13%,-10%
OC(CCN1CCCCC1)(c1ccccc1)C1CCCCC1 (stereo not given),-23%,.,-14%,5µM*
Cc1c(Cl)cccc1NC(=O)CCC(=O)N/N=C/c1ccc[nH]1,?,?,?,3.2µM*
CCOc1ccc(NC(=O)c2cnsn2)cc1,-2%,?,-5%,8.9µM*
O=C(Nc1ccc(NC(=O)C2CC2)nc1)c1ccco1,-3%,?,-11%,?
CCc1nc(C)c(C(=O)N2CCCC(C(=O)Nc3cccc(-c4cccc(C)c4)c3)C2)o1 (stereo not given),-18%,?,-26%,?
C=CCC[C@H](Cc1ccc(F)cc1)C(=O)OC[C@@H](Cc1c[nH]c2ccccc12)NC(=O)[C@H](CC=C)CC(=O)N(CCO)Cc1ccccc1,10µM*,.,?,.
COC1=C(C)C(=O)C2=C(C1=O)C1C3CC4=C(C(=O)C(OC)=C(C)C4=O)C(CNC(=O)C(C)=O)N3C(C#N)C(C2)N1C (stereo not given),1µM*,?,?,?
C#CCN(Cc1ccc(OC)cc1)S(=O)(=O)C=C,28µM*,.,?,.
O=P(CCCCCCCCCP(=O)(c1ccccc1)c1ccccc1)(c1ccccc1)c1ccccc1,16µM*,?,?,?
CC(C)(C)c1ccc(C(=O)NCCCN2CCN(CCCNC(=O)c3ccc(C(C)(C)C)cc3)CC2)cc1,11µM*,?,?,?
O=S(=O)(c1cccc(F)c1)N1CCN(c2nc(-c3cccs3)nc3ccccc23)CC1,-12%,.,-4%,.
COc1ccccc1Nc1c2c(nc3ccc(NC(=O)c4ccc(N(C)C)cc4)cc13)CCCC2,-12%[7.34 µM],?,-24%[7.34 µM],3.2µM*
O/N=C(/C[n+]1csc2ccccc21)c1ccccc1,-4%,.,-13%,.
SMILES,VACV Venus inh,LASV entry inh,VACV mCherry inh,Marburg entry inh
Cc1ccc(CN(Cc2cc3cccc(C)c3[nH]c2=O)C(=S)NCCCN(C)C)cc1,-22%,-12%,-16%,4.5µM*
Cc1cc(/C=C2/C(=O)NN(c3ccccc3)C2=O)c(C)n1-c1ccc(O)cc1,-27%,?,-19%,7.1µM*
CCN(Cc1ccccc1)S(=O)(=O)c1ccc2c(c1)CC(C)N2C(=O)C1CCC1 (stereo not given),-11%,2.8µM*,-13%,.
CCN1CCN(C(c2cccc(OC)c2OC)c2nnnn2Cc2ccco2)CC1 (stereo not given),-2%,3%,-5%,0%[46.1 µM]
Cc1ccc(NCc2nc3ccccc3n2C)c(C)c1,-17%,?,-7%,2.5µM*
CCOc1ccc(NC(=O)CSc2ccccc2N)cc1,?,.,?,3.5µM*
Cc1nc(C)n(CC(=O)N2CCOc3ccc(CN4CCN(C)C[C@@H]4c4ccccc4)cc3C2)n1,-10%,.,-4%,.
c1ccc(-c2nc(-c3ccccn3)nc(-c3ccccn3)n2)nc1,-4%,-6%,11%,-1%
CCCNC(=O)CCc1cc(C(C)(C)C)c(O)c(C(C)(C)C)c1,-17%,.,-18%,.
COc1ccc(N/N=C(\C#N)C(N)=O)cc1,4%,-24%,-7%,0%[46.1 µM]
C=CCc1cccc(C=NNC(=O)CN2CCN(Cc3ccccc3)CC2)c1O,.,12µM*,.,?
COc1cc(CNC(=O)c2cnn(-c3ncc4c(n3)-c3ccccc3CC4)c2C)cc(OC)c1OC,-28%,.,?,.
CCN(N=O)c1ccc(C=C2C=Cc3ccccc32)cc1,-4%,4µM*,i,?
Cc1ccc(N2C(=O)C[C@H](Cn3nc(C)cc3C)C2=O)cc1,.,.,.,-1%
Nc1ncn([C@@H]2O[C@H](CO)[C@@H](O)[C@H]2O)c(=O)n1,6.3µM*,4.1µM*,2.8µM*!,?
CC1CN(C(=O)c2ccc(CNS(=O)(=O)c3cccc(C(F)(F)F)c3)cc2)CC(C)O1 (stereo not given),-13%,-30%,-7%,13µM*
COc1ccc(OC)c(C2C=C(C34CC5CC(CC(C5)C3)C4)NC(=S)N2)c1 (stereo not given),-18%,?,-20%,7.1µM*
COc1cc(-c2cc(C)c3cccc(OC)c3n2)cc2c1OCCN(C(=O)CCn1nc(C)cc1C)C2,-10%,.,-20%,.
CCCCOc1ccc(C(=O)Nc2cccc(C)n2)cc1,-11%,?,-15%,?
FC(F)(F)c1nc(-c2cccs2)ncc1-c1nnnn1-c1ccc(Cl)cc1,.,16µM*,.,?
Oc1cc2cc(-c3csc(-c4ccc(F)cc4)n3)cc3c2n1CCC3,-8%,.,17%,.
COc1ccc(-c2cc(C(=O)N/N=C/c3ccc(OC)c(COCC(F)(F)C(F)F)c3)c3ccccc3n2)c(OC)c1,-9%,-4%,-14%,?
O=C(NNC(=O)C12CC3CC(CC(C3)C1)C2)c1ccccc1O,?,1%,10µM*,6%
Cc1cccc(/C=C2\Sc3ccc(C(=O)N4CCC(C)CC4)cc3N(C)C2=O)c1,-10%,-25%[46.1 µM],i,-43%[46.1 µM]
CN(C)CCNC(=O)c1ccc(COc2ccc(Cl)cc2Cl)cc1,.,?,.,8.2µM*
COc1cc(/C=C/c2ccc3cccc(O)c3n2)cc(Br)c1OC,-3%,-14%,?,?
O=C(Cc1ccccc1F)Nc1nc(-c2ccc(F)cc2)cs1,-8%,4.5µM*,?,?

# High-throughput results from PubChem BioAssay.
